Data: PubChem BioAssay (NCI)
The panel holds about 83,000 compounds, 20% with a hit somewhere; the sample as a whole holds those more often.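 Results are percent growth after 48 hours of single-concentration exposure. 100 means growth as in untreated cells, lower positive values show inhibition; negative values down to -100 show cell death.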 The source made the active and inactive calls. The calls were made as follows: active = growth percent below 10; inactive = the rest.

test system: 786-0 renal; assay: NCI-60 one-dose screen, 48 h (100 = growth as untreated, 0 = no growth, -100 = all killed); settings: 10 µM unless noted

Row | Structure (SMILES) | growth
1 | O=C(CNc1cccnc1)Nc1ccc(C(=O)/C=C/c2ccc(Cl)cc2)cc1 | 105% (inactive)
2 | CCc1ccc(C2=C/C(=C/c3ccc(Cl)cc3)C(=O)N2CCc2ccc(S(N)(=O)=O)cc2)cc1 | 40% (inactive)
3 | O=C(Nc1ccc(-n2ccc3c(NC(=O)c4ccccc4)nccc32)cc1)c1cccc(C(F)(F)F)c1 | 18.3% (inactive)
4 | O=S(=O)(CCN1CCOCC1)Nc1cc(-c2ccc3ncnc(Nc4ccc(F)c(Cl)c4)c3c2)cnc1Cl | 8.06% (active)
5 | CCC1S/C(=N\N=C(/C)c2cc3ccccc3o2)N(c2ccccc2)C1=O (centres undefined) | 103% (inactive)
6 | COc1cccc(-c2nc3sccn3c2-c2ccnc(NCCNC(=O)c3ccccc3)n2)c1 | 78.4% (inactive)
7 | NC(N)=N/N=C/c1ccc([N+](=O)[O-])cc1 | 103% (inactive)
8 | C#C[C@@]1(O)[C@@H](CO)O[C@@H](n2cc(Br)c3c(Cl)ccnc32)[C@@H]1O | 33.5% (inactive)
9 | O=C(C[n+]1cccc(Br)c1)c1ccc2c(c1)CCCC2 | 88.3% (inactive)
10 | CCC(C)Nc1ccc(N)cc1 (centres undefined) | -35.8% (active)
11 | Cc1cn(-c2nc3c(c(NCc4ccccc4)n2)COCC3)c2cccc(C(N)=O)c12 | 40.9% [0.5 µM] (inactive)
12 | Nc1ncnc2c1ccn2-c1cccc(NC(=O)c2cccc(C(F)(F)F)c2)c1 | 101% (inactive)
13 | COc1ccc(-c2nnc(SCC(=O)Nc3ccc(C(=O)/C=C/c4ccccc4)cc3)o2)cc1OC | 101% (inactive)
14 | CCCCCCCCCCCCCCCCCCNCc1ccc(Cl)cc1 | -75.1% (active)
15 | Clc1ccc2c(c1)nnn1c3ncccc3c(Br)c21 | 56.6% (inactive)
16 | CCCOC(=O)c1ccc([N+](=O)[O-])o1 | 108% (inactive)
17 | [2H]c1nc(Nc2ncc(F)c(-c3cc(F)c4nc(C)n(C(C)C)c4c3)n2)c([2H])c([2H])c1CN1CCN(CC)CC1 | 52.8% (inactive)
18 | COc1ccccc1N1CCN(CC(O)COc2c(Br)c(Br)c(Br)c3c2OC(C)(C)C3)CC1 (centres undefined) | 6.05% (active)
19 | CCOC(=O)c1noc2c1CCc1cn(Cc3cc(OC)cc(OC)c3)cc1-2 | 101% (inactive)
20 | O=C(Nc1ccc(Cl)c(Cl)c1)Nc1ccc(Cl)c([N+](=O)[O-])c1 | 7.48% (active)

test system: COLO 205 colon; assay: as above; settings: 10 µM unless noted

Row | Structure (SMILES) | growth
21 | CN(C)CCNc1nc2ccccc2c2c(=O)c3ccccc3sc12 | -79.6% (active)
22 | Nc1nc2ccc(CNc3ccc(C(=O)NC(CC(=O)O)C(=O)O)cc3)cc2c(=O)[nH]1 (centres undefined) | 85.4% (inactive)
23 | CC12CCC3C(CCC4CC(O)CCC43C)C1C/C(=C/O)C(=O)O2 (centres undefined) | 105% (inactive)
24 | COc1cc(/C=C/C(=O)c2ccc(Oc3ncnc4ccccc34)cc2)cc(OC)c1OC | 109% (inactive)
25 | Nc1n[nH]c2cccc(C#Cc3cccc(NC(=O)c4cccc(C(F)(F)F)c4)c3)c12 | 16.5% (inactive)
26 | COc1ccc(-c2nn(-c3ccc(NC(=O)c4ccc(Cl)c(C(F)(F)F)c4)cc3)cc2-c2ccncc2)cc1Cl | -19% (active)
27 | CCCN1C(=O)CSC1=Nc1ccc2cc3ccc(N=C4SCC(=O)N4CCC)cc3nc2c1 | 36.8% (inactive)
28 | CCOC(=O)C1=C(N)Oc2cc(OC)ccc2C1c1ccc(F)c(F)c1 (centres undefined) | 25.2% (inactive)
29 | CC(C(C(=O)N1CCCCC1)N1CCCCC1)N1CCCCC1 (centres undefined) | 118% (inactive)
30 | COc1ccc2c(-c3ccc(F)cc3)c(C#N)c(=NC(C)=O)oc2c1 | 106% (inactive)
31 | COc1ccc(-c2nnc(SCC(=O)Nc3ccc(C(=O)/C=C/c4ccc(Cl)cc4)cc3)o2)cc1OC | 116% (inactive)
32 | COc1cccc(/C=N/C(=S)NC2(C)C3CCC(C3)C2(C)C)c1O (centres undefined) | 89.6% (inactive)
33 | CC1(C)N=C(N)N=C(N)N1c1ccc(OCC(=O)Nc2ccccc2)c(Cl)c1 | 82.9% (inactive)
34 | FC(F)(F)c1cn(CCN2CCOCC2)c2ncnc(Cl)c12 | 76.5% (inactive)
35 | COc1ccc(-c2nn(-c3ccc(NC(=O)Nc4cc(C(F)(F)F)cc(C(F)(F)F)c4)cc3)cc2-c2ccncc2)cc1Cl | -33.4% (active)
36 | O=C(CNc1cccnc1)Nc1ccc(C(=O)/C=C/c2ccc(Cl)cc2)cc1 | 106% (inactive)
37 | CCc1ccc(C2=C/C(=C/c3ccc(Cl)cc3)C(=O)N2CCc2ccc(S(N)(=O)=O)cc2)cc1 | -35.4% (active)
38 | O=C(Nc1ccc(-n2ccc3c(NC(=O)c4ccccc4)nccc32)cc1)c1cccc(C(F)(F)F)c1 | 35.8% (inactive)
39 | O=S(=O)(CCN1CCOCC1)Nc1cc(-c2ccc3ncnc(Nc4ccc(F)c(Cl)c4)c3c2)cnc1Cl | -6.12% (active)
40 | CCC1S/C(=N\N=C(/C)c2cc3ccccc3o2)N(c2ccccc2)C1=O (centres undefined) | 123% (inactive)

Row | Structure (SMILES) | growth
41 | COc1cccc(-c2nc3sccn3c2-c2ccnc(NCCNC(=O)c3ccccc3)n2)c1 | 51.8% (inactive)
42 | NC(N)=N/N=C/c1ccc([N+](=O)[O-])cc1 | 113% (inactive)
43 | C#C[C@@]1(O)[C@@H](CO)O[C@@H](n2cc(Br)c3c(Cl)ccnc32)[C@@H]1O | 17.2% (inactive)
44 | CCOC(=O)C(C)(CSSCC(C)(NC(=O)c1ccc2ccccc2c1)C(=O)OCC)NC(=O)c1ccc2ccccc2c1 (centres undefined) | 121% (inactive)
45 | O=C(C[n+]1cccc(Br)c1)c1ccc2c(c1)CCCC2 | 91.4% (inactive)
46 | CCC(C)Nc1ccc(N)cc1 (centres undefined) | -57.2% (active)
47 | Cc1cn(-c2nc3c(c(NCc4ccccc4)n2)COCC3)c2cccc(C(N)=O)c12 | 87.8% [0.5 µM] (inactive)
48 | Nc1ncnc2c1ccn2-c1cccc(NC(=O)c2cccc(C(F)(F)F)c2)c1 | 75.7% (inactive)
49 | COc1ccc(-c2nnc(SCC(=O)Nc3ccc(C(=O)/C=C/c4ccccc4)cc3)o2)cc1OC | 113% (inactive)
50 | CCCCCCCCCCCCCCCCCCNCc1ccc(Cl)cc1 | -83.9% (active)
51 | Clc1ccc2c(c1)nnn1c3ncccc3c(Br)c21 | 88.9% (inactive)
52 | CCCOC(=O)c1ccc([N+](=O)[O-])o1 | 120% (inactive)
53 | [2H]c1nc(Nc2ncc(F)c(-c3cc(F)c4nc(C)n(C(C)C)c4c3)n2)c([2H])c([2H])c1CN1CCN(CC)CC1 | 15.6% (inactive)
54 | COc1ccccc1N1CCN(CC(O)COc2c(Br)c(Br)c(Br)c3c2OC(C)(C)C3)CC1 (centres undefined) | 58.6% (inactive)
55 | CCOC(=O)c1noc2c1CCc1cn(Cc3cc(OC)cc(OC)c3)cc1-2 | 115% (inactive)
56 | O=C1c2ccccc2C(=O)c2c(NCCN=Cc3c(O)ccc4ccccc34)cccc21 | 85.3% (inactive)
57 | Cc1[nH]n(C(=O)c2ccncc2)c(=O)c1N=Nc1ccc(S(=O)(=O)Nc2ccncn2)cc1 | 127% (inactive)
58 | O=C(Nc1ccc(Cl)c(Cl)c1)Nc1ccc(Cl)c([N+](=O)[O-])c1 | -80% (active)
59 | COc1ccc(-c2cnc(-c3ccc(F)cc3)[nH]2)cc1 | 111% (inactive)
